This passage reports binding signal results from article PMC8384837, “Expanding the binding specificity for RNA recognition by a PUF domain”.

Common to all, as to test: yeast three-hybrid, YBZ-1, SC-Leu-His + 0.5 mM 3-AT, 4 days
Holding throughout (conditions): tags: N-Gal4 AD-HA kept; label: inside an RPR1-promoter hybrid RNA with tandem MS2 sites; ssRNA

Assay [1] has as its target PUM1 PUF domain R2-NWW (Homo sapiens, UniProt Q14671 828-1176, Y900W;Q903W). Summed up: (§1)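 A centromeric plasmid in strain YBZ-1 co-expressed Pumilio-1 PUF domain libraries, randomized at the three base-contacting residues of each repeat, with matching RNA elements; the strain carries a LexA–MS2 coat fusion and a HIS3 reporter. After four days on SC-Leu (input) or SC-Leu-His + 0.5 mM 3-AT (selection), the repeat regions were PCR-amplified and Illumina-sequenced. The interaction score is the log change in variant frequency from input to selection, using log2 and a pseudocount of 1 where absent.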

Assay [2] deals with PUM1 PUF domain R5-ERK (Homo sapiens, UniProt Q14671 828-1176, C1007E;Q1011K). A digest of the protocol: as §1
Assay [3] concerns the target PUM1 PUF domain R3-GPF (Homo sapiens, UniProt Q14671 828-1176, C935G;R936P;Q939F). A digest of the protocol: as §1
In assay [4] the target is T1, PUM1 PUF domain R6-QRQ (Homo sapiens, UniProt Q14671 828-1176, N1043Q;Y1044R).
T1 sequence: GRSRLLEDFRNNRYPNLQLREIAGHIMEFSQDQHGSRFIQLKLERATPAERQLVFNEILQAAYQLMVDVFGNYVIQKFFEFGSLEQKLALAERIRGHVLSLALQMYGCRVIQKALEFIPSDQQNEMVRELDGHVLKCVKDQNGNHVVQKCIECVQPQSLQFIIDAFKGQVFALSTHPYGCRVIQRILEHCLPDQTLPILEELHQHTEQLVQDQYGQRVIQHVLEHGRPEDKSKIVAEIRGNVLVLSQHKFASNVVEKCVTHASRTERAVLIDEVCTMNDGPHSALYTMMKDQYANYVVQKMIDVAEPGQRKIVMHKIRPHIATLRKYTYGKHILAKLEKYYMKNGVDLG
A digest of the protocol: as §1

The target of assay [5] is PUM1 PUF domain R3-DFL (Homo sapiens, UniProt Q14671 828-1176, C935D;R936F;Q939L). A digest of the protocol: as §1
The target in assay [6] is PUM1 PUF domain R1-GRK (Homo sapiens, UniProt Q14671 828-1176, S863G;Q867K). Summed up:
as §1

Assay [7] addresses PUM1 PUF domain R1-KLS (Homo sapiens, UniProt Q14671 828-1176, S863K;R864L;Q867S). A digest of the protocol:
as §1

For assay [8], the target named is PUM1 PUF domain R3-LHG (Homo sapiens, UniProt Q14671 828-1176, C935L;R936H;Q939G). A digest of the protocol:
as §1

In assay [9] the target is PUM1 PUF domain R3-SEE (Homo sapiens, UniProt Q14671 828-1176, C935S;R936E;Q939E). Summed up: as §1
Assay [10] has as its target PUM1 PUF domain R7-TSS (Homo sapiens, UniProt Q14671 828-1176, S1079T;N1080S;E1083S). A digest of the protocol: as §1
For assay [11], the target named is PUM1 PUF domain R2-PWE (Homo sapiens, UniProt Q14671 828-1176, N899P;Y900W;Q903E). Summed up: as §1
The target of assay [12] is PUM1 PUF domain R4-DHR (Homo sapiens, UniProt Q14671 828-1176, N971D;Q975R). A digest of the protocol: as §1
For assay [13], the target named is PUM1 PUF domain R4-PFQ (Homo sapiens, UniProt Q14671 828-1176, N971P;H972F). A digest of the protocol:
as §1

For assay [14], the target named is T2, PUM1 PUF domain R6-CYT (Homo sapiens, UniProt Q14671 828-1176, N1043C;Q1047T).
T2 sequence: T1 sequence with Q216C, R217Y, Q220T
Summed up:
as §1

Assay [15] deals with PUM1 PUF domain R5-GVR (Homo sapiens, UniProt Q14671 828-1176, C1007G;R1008V;Q1011R). Summed up: as §1
Assay [16] concerns the target PUM1 PUF domain R5-KLH (Homo sapiens, UniProt Q14671 828-1176, C1007K;R1008L;Q1011H). Summed up: as §1

Positions count from the first letter of the chain named.

As for “GGCUAGAACUAGUGGAUCCCCCGGCGCCCGGCGGCUCGAGCCCGGGUAAGUGUAAAUAGUCUGCAUGCCGCCGGGCGCCAUGCCUGCAGGUCGACUCUAGAAAACAUG”, the binding signal in assay [1] was 3.94 log2 enrichment (interaction score); in assay [2], 4.01 log2 enrichment (interaction score); in assay [3] it was 5.65 log2 enrichment (interaction score); in assay [4], 2.52 log2 enrichment (interaction score); in assay [5], 2.6 log2 enrichment (interaction score).

As to “GGCUAGAACUAGUGGAUCCCCCGGCGCCCGGCGGCUCGAGCCCGGGUAAGUGUAAAUUGUCUGCAUGCCGCCGGGCGCCAUGCCUGCAGGUCGACUCUAGAAAACAUG”, in assay [6], the binding signal is 3.96 log2 enrichment (interaction score). “GGCUAGAACUAGUGGAUCCCCCGGCGCCCGGCGGCUCGAGCCCGGGUAAGUGUAAAUCGUCUGCAUGCCGCCGGGCGCCAUGCCUGCAGGUCGACUCUAGAAAACAUG”: the binding signal in [6] is 5.64 log2 enrichment (interaction score); in [7], 3.97 log2 enrichment (interaction score). In the case of “GGCUAGAACUAGUGGAUCCCCCGGCGCCCGGCGGCUCGAGCCCGGGUAAGUGUAAUUAGUCUGCAUGCCGCCGGGCGCCAUGCCUGCAGGUCGACUCUAGAAAACAUG”, the binding signal in [8] was 4.7 log2 enrichment (interaction score). On to “GGCUAGAACUAGUGGAUCCCCCGGCGCCCGGCGGCUCGAGCCCGGGUAAGUGUAAGUAGUCUGCAUGCCGCCGGGCGCCAUGCCUGCAGGUCGACUCUAGAAAACAUG”, for which the results for the binding signal in assay [8] and in assay [9] were 6.02 log2 enrichment (interaction score) and 2.43 log2 enrichment (interaction score), respectively.

Regarding “GGCUAGAACUAGUGGAUCCCCCGGCGCCCGGCGGCUCGAGCCCGGGUAAGUUUAAAUAGUCUGCAUGCCGCCGGGCGCCAUGCCUGCAGGUCGACUCUAGAAAACAUG”, in assay [10], the binding signal was 2.55 log2 enrichment (interaction score). For the sequence “GGCUAGAACUAGUGGAUCCCCCGGCGCCCGGCGGCUCGAGCCCGGGUAAGUGUAAAGAGUCUGCAUGCCGCCGGGCGCCAUGCCUGCAGGUCGACUCUAGAAAACAUG”, the binding signal in assay [11] is 4.9 log2 enrichment (interaction score). With “GGCUAGAACUAGUGGAUCCCCCGGCGCCCGGCGGCUCGAGCCCGGGUAAGUGUAAAAAGUCUGCAUGCCGCCGGGCGCCAUGCCUGCAGGUCGACUCUAGAAAACAUG”, the binding signal in [11] is 2.14 log2 enrichment (interaction score). “GGCUAGAACUAGUGGAUCCCCCGGCGCCCGGCGGCUCGAGCCCGGGUAAGUGUAUAUAGUCUGCAUGCCGCCGGGCGCCAUGCCUGCAGGUCGACUCUAGAAAACAUG”: the figures for the binding signal in [12] and in assay [13] were 4.76 log2 enrichment (interaction score) and 5.54 log2 enrichment (interaction score), respectively.

Take “GGCUAGAACUAGUGGAUCCCCCGGCGCCCGGCGGCUCGAGCCCGGGUAAGUGUACAUAGUCUGCAUGCCGCCGGGCGCCAUGCCUGCAGGUCGACUCUAGAAAACAUG”: the binding signal in assay [12] is 6.79 log2 enrichment (interaction score). “GGCUAGAACUAGUGGAUCCCCCGGCGCCCGGCGGCUCGAGCCCGGGUAAGUGAAAAUAGUCUGCAUGCCGCCGGGCGCCAUGCCUGCAGGUCGACUCUAGAAAACAUG”: the binding signal in [14] was 3.1 log2 enrichment (interaction score).

As for “GGCUAGAACUAGUGGAUCCCCCGGCGCCCGGCGGCUCGAGCCCGGGUAAGUGUUAAUAGUCUGCAUGCCGCCGGGCGCCAUGCCUGCAGGUCGACUCUAGAAAACAUG”, the binding signal in [15] is 1.75 log2 enrichment (interaction score).

Take “GGCUAGAACUAGUGGAUCCCCCGGCGCCCGGCGGCUCGAGCCCGGGUAAGUGUCAAUAGUCUGCAUGCCGCCGGGCGCCAUGCCUGCAGGUCGACUCUAGAAAACAUG”: the binding signal in assay [15] is 5.93 log2 enrichment (interaction score); in assay [16], 2.85 log2 enrichment (interaction score).
